The subject of test [1] is Vero E6 infected with SARS-CoV-2. Nature of the test: morphology score (similarity to uninfected cells); higher = more like uninfected cells. The note with it: 24 h.
The test system is the same in test [2]. Nature of the test: SARS-CoV-2 infection rate relative to infected DMSO; higher = more infection, active = 60 or less. To be noted: 24 h.

For 31 compounds, morphology score and SARS-CoV-2 infection rate results are on record in the supplement of paper PMC13380429.

In turn, `CC(=O)Nc1cccc2c1c(Sc1ccc(Cl)cc1)c(C)n2CC(=O)O` (10 µM) yielded a morphology score in test [1] of 0.187. Moreover, the SARS-CoV-2 infection rate in test [2] is 97% (inactive).
Regarding `CCn1c(-c2nonc2N)nc2c(C#CC(C)(C)O)ncc(OC[C@H]3CCCNC3)c21` (10 µM), the morphology score in test [1] was found to be 0.337. Moreover, the SARS-CoV-2 infection rate in test [2] was 105% (inactive).
`C[C@]12Cc3c[nH]nc3C[C@@H]1CC[C@@H]1[C@@H]2CC[C@@]2(C)[C@H]1CC[C@]2(C)O` [stanozolol] (10 µM) yielded a morphology score in test [1] of -0.305. For the same compound, in test [2], the SARS-CoV-2 infection rate is 110% (inactive).
Regarding `N#Cc1cc(-c2n[nH]c(-c3ccncc3)n2)ccn1` [topiroxostat] (10 µM), the morphology score in test [1] stood at 0.145. The SARS-CoV-2 infection rate in test [2] was 94.5% (inactive).
Taken in the same sequence, the figures for `CCCc1cc(=O)[nH]c(=S)[nH]1` [propylthiouracil] (10 µM) were 0.00376 and 104% (inactive).
`N#CC(c1ccc(Cl)cc1)c1c(Cl)cc(-n2ncc(=O)[nH]c2=O)cc1Cl` (configuration not stated) [diclazuril] (10 µM) returned a morphology score in test [1] of 0.16. The SARS-CoV-2 infection rate in test [2] was 93% (inactive).
In turn, `Cc1ccc(S(=O)(=O)NC2c3ccccc3Oc3ccccc32)cc1` (10 µM) displayed a morphology score in test [1] of 0.173. For the same compound, the SARS-CoV-2 infection rate in test [2] was 95.5% (inactive).
`O=C(Nc1cc(C(F)(F)F)cc(C(F)(F)F)c1)c1cc(Cl)ccc1O` [IKK-2-inhibitor-V] (10 µM) yielded a morphology score in test [1] of -0.2. Further, in test [2], the SARS-CoV-2 infection rate was 104% (inactive).
As for `C[C@H]1C[C@H]2[C@@H]3CCC4=CC(=O)C=C[C@]4(C)[C@@]3(F)[C@@H](O)C[C@]2(C)[C@@]1(O)C(=O)CO` [betamethasone] (10 µM), in test [1], the morphology score is -0.0234. In test [2], the SARS-CoV-2 infection rate was 111% (inactive).
As to `O=C(Cc1ccc(-c2ccc(OCCN3CCOCC3)cc2)cn1)NCc1ccccc1` (10 µM), the morphology score in test [1] is -0.5. The SARS-CoV-2 infection rate in test [2] was 112% (inactive).
Regarding `NCC(=O)CCC(=O)O` [5-aminolevulinic-acid] (10 µM), in test [1], the morphology score stood at 0.0459. For the same compound, in test [2], the SARS-CoV-2 infection rate is 113% (inactive).
Taken in the same sequence, the figures for `COc1cc(Oc2ccnc3cc(OC)c(OC)cc23)ccc1NC(=O)NC(C)c1nccs1` (configuration not stated) (10 µM) were 0.332 and 101% (inactive).
Turning to `CCN(CC)CC1CCN(c2ncc3ncnc(Nc4ccc(F)c(Cl)c4)c3n2)CC1` (10 µM), the morphology score in test [1] was -0.273. For the same compound, the SARS-CoV-2 infection rate in test [2] was 112% (inactive).
For `CN(C)Cc1ccc(S(=O)(=O)n2ccc(/C=C/C(=O)NO)c2)cc1` [resminostat] (0.833333 µM) the same measures were -0.101 and 116% (inactive).
For `O=C1c2cccnc2OC[C@@H]2CCCN12` (10 µM) the same measures were -0.0333 and 108% (inactive).
`CCCCNc1ccc(C(=O)OCCN(C)C)cc1` [tetracaine] (10 µM) displayed a morphology score in test [1] of -0.144. In test [2], the SARS-CoV-2 infection rate is 116% (inactive).
Take `CC(=O)N(CC(O)CO)c1c(I)c(C(=O)NCC(O)CO)c(I)c(C(=O)NCC(O)CO)c1I` (configuration not stated) [iohexol] (10 µM): in test [1], the morphology score is 0.142. Moreover, the SARS-CoV-2 infection rate in test [2] is 104% (inactive).
Turning to `CC#CCOC(=O)c1c(C)nc2sc3c(c2c1N)CCC(O)C3` (configuration not stated) (10 µM), in test [1], the morphology score was 0.151. Moreover, the SARS-CoV-2 infection rate in test [2] was 93% (inactive).
In test [1], `CCCCCCCCCCC(O)C1C=CC2C(=O)N(c3ccccc3)C(=O)C2N1Nc1ccc([N+](=O)[O-])cc1` (configuration not stated) (10 µM) showed a morphology score of 0.496. In addition, the SARS-CoV-2 infection rate in test [2] is 69.5% (inactive).
On to `CNCc1cc(-c2ccccc2F)n(S(=O)(=O)c2cccnc2)c1` [vonoprazan] (10 µM), for which the morphology score in test [1] came out at 0.00653. In addition, in test [2], the SARS-CoV-2 infection rate is 114% (inactive).
For `O=C(CCCN1CCC(O)(c2ccc(Cl)cc2)CC1)c1ccc(F)cc1` [haloperidol] (10 µM) the same measures were -0.0179 and 114% (inactive).
For `Cn1c(=O)c2c(ncn2C)n(C)c1=O` [caffeine] (10 µM), the morphology score in test [1] was -0.174. Moreover, in test [2], the SARS-CoV-2 infection rate is 113% (inactive).
For the compound `COC(=O)[C@@]12OC[C@]34[C@H]([C@@H](O)[C@@H]1O)[C@@]1(C)CC(=O)C(O)=C(C)[C@@H]1C[C@H]3OC(=O)[C@H](OC(=O)/C=C(\C)C(C)C)[C@@H]24` [bruceantin] (0.833333 µM), the morphology score in test [1] was -0.0265. The SARS-CoV-2 infection rate in test [2] was 109% (inactive).
Turning to `COc1cc(Br)c(S(=O)(=O)Nc2ccc(C(F)(F)F)c(O[C@@H]3CCN(C)C3)c2)cc1OC` (10 µM), the morphology score in test [1] came to 0.024. Further, the SARS-CoV-2 infection rate in test [2] was 104% (inactive).
In turn, `CC(=O)OCC(=O)[C@@]1(O)CC[C@H]2[C@@H]3CCC4=CC(=O)CC[C@]4(C)[C@H]3[C@@H](O)C[C@@]21C` [hydrocortisone-acetate] (10 µM) yielded a morphology score in test [1] of -0.00868. In test [2], the SARS-CoV-2 infection rate is 110% (inactive).
In turn, `O=C([O-])C(O)[C@H](O)[C@@H](O)[C@H](O)[C@H](O)CO.O=C([O-])C(O)[C@H](O)[C@@H](O)[C@H](O)[C@H](O)CO.[Ca+2]` (some centres not stated) [calcium-gluceptate] (10 µM) showed a morphology score in test [1] of -0.0282. Further, in test [2], the SARS-CoV-2 infection rate is 114% (inactive).
For `Cc1ccc2c(c1)c1c3n2CCNC3CCC1` (configuration not stated) [pirlindole] (10 µM) the same measures were 0.0112 and 106% (inactive).
For `CO[C@H]1CC[C@@H](C(=O)c2ccc3nc4c(cc3c2)CCCO4)CC1` (10 µM) the same measures were 0.0672 and 104% (inactive).
As for `O=C1NC(=O)[C@@]2(CCOc3ccc(F)cc32)N1` [sorbinil] (10 µM), in test [1], the morphology score was determined as 0.139. Besides, in test [2], the SARS-CoV-2 infection rate was 98% (inactive).
For `N[C@@H]1CCCCN(c2c(F)cc3c(=O)c(C(=O)O)cn(C4CC4)c3c2Cl)C1` [besifloxacin] (10 µM), the morphology score in test [1] was found to be 0.165. In addition, in test [2], the SARS-CoV-2 infection rate is 110% (inactive).
With `O=C(NC(O)C(Cl)(Cl)Cl)NC(O)C(Cl)(Cl)Cl` (configuration not stated) [dicloralurea] (10 µM), in test [1], the morphology score turned out to be 0.108. Also, in test [2], the SARS-CoV-2 infection rate was 106% (inactive).
